From PubChem BioAssay (NCATS)
Results filed as inconclusive are left out. A number with no mark means an inactive call. The call rests on the fitted dose curve; in most records, active means well fitted activation curve with a large enough effect; inconclusive means small, poorly fitted or top-dose-only effect; inactive means flat fitted curve, though single readings scatter. Peptide text beside a SMILES is read from it. * marks the point of attachment. Hexanoyl = CCCCCC(=O)*

Experiment: HEK293 12hr Apoptosis Induction qHTS against the NCATS CANVASS Library (AID 1347361); further: 0% is about no effect
Settings: HEK293 caspase-3/7 Caspase-Glo luminescence; series mostly up to 46.1 µM; caspase activation: at the top concentration
Excerpt: Natural products and their derivatives continue to be wellsprings of nascent therapeutic potential. However, many laboratories have limited resources for biological evaluation, leaving their previously isolated or synthesized compounds largely or completely untested. To address this issue, the Canvass library of natural products was assembled (https://tripod.nih.gov/canvass), in collaboration with academic and industry researchers, for quantitative high-throughput screening (qHTS) across a diverse set of cell-based and biochemical assays. The pure (>85% purity by liquid chromatography/mass spectrometry [LC/MS]) Canvass library of 346 natural products were submitted by 45 academic laboratories and companies around the world. We collected pure natural products to circumvent deconvolution and structure elucidation due to time and resource limitations. The library was formatted into 1536-well plates and evaluated in 50 qHTS (in an 11-pnt concentration series) bioassays with broad scope of disease-relevant mechanisms. The resulting data set from 50 different assays was then systematically analyzed to identify overall trends and specific natural products with interesting biological activities. Reported herein are the results of each individual qHTS and their corresponding assay protocol. The Caspase-Glo (R) (Promega) is a homogeneous, luminescent assay that measures caspase activity. The detection substrate contains tetrapeptide sequence DEVD in an "add-mix-measure" format. The reagent generates a luminescent signal produced by a thermostable luciferase. The luminescence is proportional to the amount of caspase activity in the assay reaction. National Center for Advancing Translational Sciences (NCATS), Rockville, MD National Institute of Health (NIH), Bethesda, Maryland
Cancer Cell Apoptosis Assay 1. In a 1536 well, white solid bottom tissue culture plates (Corning 7494), HEK293 cancer cells in DMEM + 10% FBS + 1% P/S media were dispensed in each well at a final concentration of 500 cells / well (5uL volume) using the Multidrop Combi (Thermo Fisher Scientific) dispenser. 2. Compounds were pin transferred (~23nL volume) via Wako Pin-tool (Wako Automation, Richmond VA) equipped with a 1536 pin head. The assay plates were treated with compounds in a concentration series with a final concentration range of […] to 103uM. 3. Doxorubicin was used as a control in a 16pnt titration (1mM; 1:2 dilution; 16-points; n = 2; column 3, rows 1 - 32) and was pin transferred via Wako Pin-tool equipped with a 1536 pin head. The final concentration range of doxorubicin is 0.1nM - 4uM. 4. The assay plates were incubated for 12 hours at 37 degrees C/5% CO2/95% Rh. 5. 3uL Caspase-Glo 3/7 (R) (Promega) detection reagent was then added to the assay plates (columns 2 - 48, rows 1 - 32) and incubated at room temperature, covered from light, for 15 min. 6. Luminescence signal was acquired via the ViewLux plate reader (PerkinElmer) using a clear filter, 20 second exposure, and 2x binning settings.

Compound | caspase activation
CN1CCc2cc3c(c4c2C1(C)C(=O)c1cc(O)ccc1-4)OCO3 (stereo not given) | -2.3%
C=C(C)CC[C@H](Cc1c(O)cc(O)c2c1O[C@H](c1ccc(O)cc1)CC2=O)C(=C)C | 2.21%
C=C(Cl)[C@](Cl)(CBr)CC[C@@H](Br)C(C)(C)Cl | 7.82%
O[C@H]1c2ccccc2-c2c3c(cc4c2[C@@H]1NCC4)OCO3 | 5.72%
C=C1C(=O)O[C@H]2[C@H]1CCC(C)=C1CC[C@@](C)(O)[C@@H]12 | 11.5%
C/C1=C/[C@@H](C)[C@H](O)C/C=C/CC/C=C/C(=O)O[C@@H]1[C@H](C)C(=O)CCCC1CC(=O)NC(=O)C1 | -3.06%
C=C1CCC2C(C)(C(=O)O)CCC(CC/C(C)=C/C(=O)NC(CCC(N)=O)C(=O)O)[C@@]2(C)C1 (stereo not given in full) | 2.89%
COC(=O)[C@@]12Oc3cccc(O)c3C(O)=C1C(=O)C[C@H](C)[C@H]2O | 0.631% [at 91.4 µM]
CC(=O)O[C@H]1c2ccccc2-c2c3c(cc4c2[C@@H]1N(C(C)=O)CC4)OCO3 | 2.19%
C[C@H](CCC(O)C(C)(O)CO)[C@@]1(O)CC[C@@]2(C)C3=C(CC[C@@]21C)[C@@]1(C)CCC(OC(=O)CCC(=O)O)C(C)(C)[C@@H]1CC3 (stereo not given in full) | 1.99%
C/C(=C\[C@H](C)C(=O)CCCC1CC(=O)NC(=O)C1)[C@@H]1OC(=O)/C=C/CC/C=C/[C@H](O)[C@@H](O)[C@@H]1C | -1.76%
C/C(=C\[C@H](C)C(=O)/C=C/CC1CC(=O)NC(=O)C1)[C@@H]1OC(=O)/C=C/CC/C=C/C[C@@H](O)[C@@H]1C | 11.3%
CC1(C)CC[C@]2(CO)CC[C@]3(C)C(=CCC4[C@@]5(C)CC[C@H](O)C(C)(C)C5CC[C@]43C)C2C1 (stereo not given in full) | 3.23%
C/C1=C/[C@@H](C)[C@H](O)[C@@H](O)/C=C/CC/C=C/C(=O)O[C@@H]1[C@H](C)C(=O)CCCC1CC(=O)NC(=O)C1 | -1.24%
C[C@H](c1cnc(N)[nH]1)c1ccc(O)c2[nH]cc(-c3cnc(-c4c[nH]c5ccccc45)c(=O)[nH]3)c12 | -1.69%
C/C(=C\[C@@H](C)CC/C=C/CC/C=C/C(=O)O)[C@H](O)[C@H](C)C(=O)CCCC1CC(=O)NC(=O)C1 | -2.09%
O=C1CC2OCC=C3CN4C5CC3C2[C@@H]2N1c1ccccc1[C@]52C[C@@H]4C1=C[C@H]2C3CC4N(CC[C@@]45c4ccccc4N(C1=O)[C@@H]25)C/C3=C/CO (stereo not given in full) | 12.9%
C/C(=C\CC[C@@H](C)[C@H]1CC[C@]2(C)C3=CCC4C(C)(C)[C@@H](O)C[C@@H](O)[C@]4(C)C3[C@H](O)C[C@@]12C)CO (stereo not given in full) | 9.72%
C[C@@]1(CCC(=O)Nc2c(O)ccc(C(=O)O)c2O)C(=O)C=C[C@]23C[C@H]4C[C@H](O[C@@]4(C)C2)C31 (stereo not given in full) | -1.2%
C/C=C(/C)c1cc(O)c(C)c2c1Oc1cc(O)cc(C)c1C(=O)O2 | 3.03%

Compound | caspase activation
CC(C)C[C@@H]1c2c(O)c(C=O)c(O)c(C=O)c2O[C@]2(C)C=C[C@@H](C(C)C)C[C@H]12 | 1.26%
CCCCCC(=O)N[C@@H](CC(C)C)C(=O)N[C@H](C=O)CCC(=O)O (Hexanoyl-Leu-Glu-aldehyde) | -3.05%
CC(C)=CC[C@H]1C[C@@]2(CC=C(C)C)C(=O)[C@](CC=C(C)C)(C(=O)C(C(=O)c3ccccc3)=C2O)C1(C)C | -2.42%
COc1cc(C2OCC3C(c4ccc(O)c(OC)c4)OCC23)ccc1O (stereo not given) | 3.13% [at 9.19 µM]
C[C@@]12CCC[C@@](C)(C(=O)O)[C@H]1CC[C@@]13C[C@@H](CC[C@H]12)[C@](C)(O)C3 | 1.2%
CO/C=C/C(=O)c1cc2cnc3c(N)cc(=NC(=O)C(C)C)c([nH]1)c23 | 6.06%
C=C[C@](Cl)(CBr)CCC=C(C)C | -1.29%
O=Cc1ccc2n1C[C@]1(C[C@H](O)[C@@H](CO)O1)OC2 | 3.94%
C=CC(CCCCC)C1C(=O)NC(=O)C1C(=O)C1C(/C=C/C)C=CC2CC(C(=O)O)CC(C)C21 (stereo not given) | 3.73%
CCC(C)=C1OC(=O)[C@H](C)[C@H](O)[C@H](Cc2cccnc2)NC(=O)C(NC(=O)c2ncccc2O)C(C)OC1=O (stereo not given in full) | -1.3%
C/C=C/[C@H]1[C@H]2C(=O)c3c(O)c(C)c(O)c(C)c3[C@]1(C(=O)O)C(=O)C=C2C | 5.12%
COc1ccc([C@@H]2c3cc4c(cc3C(=O)[C@H](C)C2C)OCO4)cc1OC (stereo not given in full) | 1.55%
Cc1occ2c1C(=O)c1c(cc(O)c(O)c1O)C2=O | 0.929%
O=c1cc(-c2ccc(O)c(O)c2)oc2cc(O[C@@H]3O[C@H](CO)[C@@H](O)[C@H](O)[C@H]3O)cc(O)c12 | -4.03%
C/C=C1/C2=CCCN3C(=O)O[C@H]([C@H]1O)[C@H]23 | -2.13%
CO[C@H]1[C@@H](OC(=O)/C(C)=C\[C@@H]2O[C@@H]2[C@H]2O[C@H]2C)[C@H](O)[C@H](OCC23C[C@@H]4[C@H](C)CC[C@H]4C4(C=O)CC2C=C(C(C)C)C34C(=O)O)O[C@@H]1C (stereo not given in full) | 4.73%
CCC(=O)CCCCC[C@@H]1NC(=O)[C@H]2CCCCN2C(=O)[C@H](C(C)C)NC(=O)[C@H](Cc2cn(OC)c3ccccc23)NC1=O | 3.56%
COc1cc2c(c(O)c1O)C(=O)c1c(coc1C)C2=O | 13.1%
C=C1CC[C@@H](O[C@H]2C[C@@](O)([C@H](C)NC(=O)c3[nH]c(C)c(Cl)c3Cl)[C@H](O)[C@@H](C)O2)[C@@H]2C=C[C@H](C)C(/C(O)=C3/C(=O)[C@H](C(C)C)N([C@@H]4O[C@H](C)[C@H](OC(N)=O)[C@H](OC(C)=O)[C@@H]4OC)C3=O)[C@@H]12 (stereo not given in full) | 2.33%
COC12OC1(C13OC1(OC)C(=O)c1cc4cc(C)oc(=O)c4c(O)c1C3O)C(O)c1c(cc3cc(C)oc(=O)c3c1O)C2=O (stereo not given) | -0.518%
